Shiga toxin inh: Shiga toxin inhibition; Vero cells, Shiga toxin protein synthesis inhibition reporter; inhibition, % at 38.7 µM; 290,000 tested, 9.2% active; in the data active means inhibition mostly above about 28%, no sharp cut-off; inactive means mostly below about 43%; further: 0% is about no effect
AMA1-RON2 inh: inhibitors of Plasmodium falciparum AMA1-RON2 interaction; AlphaScreen AMA1-biotinylated RON2 peptide binding; Potency, µM (highest dose often 58.2 µM), for inactives: at the highest dose activity change, negative = inhibition, most hits filed as inhibitors; 360,000 tested, 0.2% active; AID 720542;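 further: potency means the concentration at half of the fitted maximal effect; 0% = vehicle wells and -100% = peptide control; nearly all actives have a fitted effect of over 45% in size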
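AMA1 (3D7) with his tag at 25 nM final met compounds first, then biotinylated RON2 peptide at 25 nM; detection used donor plus acceptor beads, 10 µg/mL apiece, read by AlphaScreen after 30 min at room temperature.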
HCV inhibitor: HCV inhibition; Potency, µM (series often up to 41.8 µM), for inactives: top-dose activity change, negative = inhibition, usual class: inhibitors; 340,000 tested, 3.4% active; Huh7.5.1 HCVcc-Cre infection, luciferase reporter, 44 h; further: potency means the concentration at half of the fitted maximal effect; on the % scale 0 is the no-effect control and ±100 the full control effect
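Compounds are dispensed onto cells plated 4 h earlier at 1,000 per well, with HCVcc-Cre virus (about 0.5 moi) added next. Following 44 h of culture, luminescent signal is measured for 15 sec after 15 min with substrate at room temperature.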
Cycloheximide cs: affects cycloheximide protein synthesis inhibition readout, counter-screen; cell reporter, cycloheximide protein synthesis inhibition counterscreen; max response, %; 300,000 tested, 12% active; in the data active means max response mostly above about 13%, no sharp cut-off; inactive means mostly below about 14%; further: read at 38.3 µM for the half of the compounds with a filed dose; 0% is about no effect
Pf growth 96h: P. falciparum growth inhibition at 96 hour, primary screen for plastid delayed-death inhibitors; P. falciparum luciferase reporter growth, 96 h; Potency, µM (highest dose often 28.7 µM), for the others: at the top dose activity change, negative = inhibition, most hits filed as inhibitors; 320,000 tested, 6.9% active; AID 504834; further: potency means the concentration at half of the fitted maximal effect; on the % scale 0 is the no-effect control and ±100 the full control effect
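Erythrocytes infected with luciferase-expressing P. falciparum were dispensed at 2% hematocrit and 0.05% parasitemia (final), then incubated with compounds 96 hours at 37 C in 5% CO2. Luminescence after detection reagent addition reported growth.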
Pf growth 48h: P. falciparum growth inhibition at 48 hours (one generation); P. falciparum luciferase growth in erythrocytes, 48 h; Potency, µM (series often up to 28.7 µM), for the others: at the highest dose activity change, negative = inhibition, usual class: inhibitors; 310,000 tested, 5.9% active; AID 504832; further: potency means the concentration at half of the fitted maximal effect; on the % scale 0 is the no-effect control and ±100 the full control effect
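In quantitative HTS format, infected erythrocytes bearing luciferase-reporter parasites were treated for a single generation at 37 C. Luminescence after adding detection reagent served as the growth measure.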
An asterisk follows results filed as active; ? = inconclusive; . = not tested or not shown; [ ] = another dose, or the depositor's remark. This is a sample that favours compounds with a hit; in the whole collection about 21% have one here. Unless noted, the call rests on the fitted dose curve; in most records, active means well fitted curve in the direction sought with a large enough effect; inconclusive means small, poorly fitted or top-dose-only effect, or another doubt; inactive means no such curve, though single readings can be large; an effect the other way counts as inactive or inconclusive.

SMILES | Shiga toxin inh | AMA1-RON2 inh | HCV inhibitor | Cycloheximide cs | Pf growth 96h | Pf growth 48h
COc1ccc2c(/C=N/Nc3ccc(C(=O)O)cc3)c[nH]c2c1 | 132.6* | 0.7% | 31.6% | 46.7* | 43.5% | 75.3%
CN(C)c1cc2c(cc1NC(=O)c1ccccc1Cl)n(C)c(=O)n2C | -4.1 | -6.0% | ? | -1.5 | ? | ?
COCc1cc(C)nc(SCC(=O)Nc2ccc3c(c2)OCCO3)c1C#N | 19.1 | -1.3% | ? | 11.0* | 11.0% | 49.1%
Cc1c(OCC(=O)NCCN2CCOCC2)ccc2c1oc(=O)c1ccccc12 | 11.4 | 7.9% | ? | -2.5 | ? | ?
CC(=O)Oc1ccccc1C(=O)NC(C)CCc1ccccc1 (stereo unspecified) | 13.8 | 1.7% | ? | 11.8 | ? | 14.7µM*
Oc1ccc(Cl)c(CN2CCN(c3ncc(Cc4ccccc4)cn3)CC2)c1 | . | -27.6% | . | . | . | .
CCN(CC)CCN(C(=O)c1ccc(S(=O)(=O)N(C)C2CCCCC2)cc1)c1nc2c(C)cccc2s1 | -3.8 | -4.8% | -13.7% | 7.6 | ? | ?
CC1=NN(c2ccc(Cl)cc2)C(=O)C1 | -8.7 | -17.7% | 23.3% | 1.4 | 1.5% | -15.2%
Cc1ccc(C(C(=O)NCC2CCCO2)N(C(=O)c2snc(C(N)=O)c2N)c2ccc3c(c2)OCCO3)cc1 (stereo unspecified) | -3.9 | ? | ? | -2.5 | -3.8% | 10.4µM*
CC(=O)Nc1ccc(NC(=O)c2ccccc2C)cc1 | 24.2 | -4.4% | 3.7% | 12.6 | . | 16.2%
COc1ccc(N(C(=O)CCl)C(C(=O)NC2CCCCC2)c2cccnc2)cc1 (stereo unspecified) | -8.4 | 0.4% | 3.16µM* | 2.0 | ? | ?
CC(C)Cn1c(N)c(C(=O)COC(=O)c2cc(S(=O)(=O)N3CCOCC3)ccc2Br)c(=O)n(C)c1=O | . | -2.3%[11.6 µM] | ? | . | . | .
CC(C)NC(=O)CN1CCN(C(=O)c2ccc3oc(CCCc4ccccc4)nc3c2)CC1 | 27.8 | -1.7% | . | 19.6* | 20.6% | -29.4%
COc1ccc(C2=NC(=O)/C(=C\c3cc(OC)c(OC)c(OC)c3)O2)cc1 | 13.4 | 17.1% | 34.6% | 2.0 | 0.928µM* | 16.4%
O=C(N/N=C/c1ccc([N+](=O)[O-])s1)C(O)c1ccccc1 (stereo unspecified) | 14.2 | 4.6% | 7.08µM* | 16.2* | 2.33µM* | 4.65µM*
CCS(=O)(=O)c1ccc(N=Nc2ccc(O)c3ncccc23)c(OC)c1 | 17.5 | ? | ? | 10.7 | ? | ?
Cc1nn2c3ccccc3nc2c2ccccc12 | 13.3 | -12.9% | 12.6µM* | 7.4 | 47.1% | .
CSc1ccc(C(=O)C2CCCN(S(=O)(=O)c3c(C)noc3C)C2)cc1 (stereo unspecified) | 2.3 | -1.3% | ? | -3.7 | 6.2% | -18.7%
COc1ccc(NC(=O)Nc2ccc(F)cc2F)cc1 | 67.7* | 6.9% | -5.3% | 38.0* | -15.0%[5.75 µM] | 160.1%
COCC(=O)OC1CCn2c1nc1c2C(=O)C(C)=C(NC(C)=O)C1=O (stereo unspecified) | . | 4.4% | 14.1µM* | . | . | .
Cc1nc2c(cc(Oc3ccc(S(=O)(=O)N4CCOCC4)cn3)c3ccsc32)s1 | 112.6* | 27.0% | ? | 71.6* | ? | ?
O=C1CCc2cc(S(=O)(=O)NC3CCCCC3)cc3c2N1CC3 | . | 7.8% | -7.9% | . | 12.8% | 15.5%
CCN(C(=O)CSc1ccc2ccccc2n1)C1CCCCC1 | . | 15.3% | ? | . | . | .
O=C(Cc1ccccc1Cl)Nc1cccc(S(=O)(=O)N2CCOCC2)c1 | -6.6 | 7.3% | 7.0% | -0.4 | ? | 7.1%
CC[n+]1c(C=C2C=C(C)OC(C)=C2)sc2ccccc21 | -7.8 | 1.4% | 2.51µM* | 5.2 | ? | ?
SMILES | Shiga toxin inh | AMA1-RON2 inh | HCV inhibitor | Cycloheximide cs | Pf growth 96h | Pf growth 48h
CCc1nc(N2CCN(C(C)=O)CC2)c2c3c(sc2n1)CC(C(C)(C)C)CC3 (stereo unspecified) | -2.9 | 8.9% | ? | -0.5 | 44.9% | ?
COc1ccc(OC)c(NC(=O)NCCc2c[nH]c3ccccc23)c1 | 1.0 | -1.8% | ? | 3.1 | -14.0% | ?
COc1ccc([N+](=O)[O-])cc1N(CC(=O)N1CCN(Cc2ccccc2)CC1)S(C)(=O)=O | -2.8 | -19.8% | 16.4% | 1.2 | 19.1% | 33.6%
Cc1ccc(NC(=O)CSc2ccc(Br)cc2)cc1S(=O)(=O)N1CCOCC1 | . | 2.1% | 31.6µM* | . | -26.3% | ?
N#CCSc1nc2c(cc1C#N)CCCC2 | 57.2 | 19.1% | 25.1% | 30.4* | . | 47.0%
CCN(CC)c1ccc2c(O)cc(=O)oc2c1 | 41.0 | 6.3% | 10.9% | 14.5 | 74.0% | 0.0%
CCCCNC(=O)c1nc(-c2ccccc2)oc1-c1ccc(Cl)cc1 | . | -8.8% | . | . | . | .
Cc1cccc(-c2ncc(CN3CCN(CC(C)C)C(CCO)C3)cn2)c1 (stereo unspecified) | 41.1* | 0.0% | -15.7% | 15.5 | -14.1% | 21.7%
CCn1c2nc(SCCN3CCOCC3)nnc2c2cc(C)cc(C)c21 | -9.4 | 52.9% | -16.1% | -2.8 | ? | ?
COC(=O)Cc1c[nH]c2cccc(OCC(O)CN(Cc3ccc([N+](=O)[O-])cc3)C(C)(C)C)c12 (stereo unspecified) | 23.2 | ? | -20.5% | 4.1 | 3.29µM* | 9.28µM*
Cc1cc(=O)[nH]c(N/N=C/c2ccc(OC(=O)c3cccnc3)cc2)n1 | -17.7 | 10.6% | -2.3% | -2.4 | 38.2% | 6.4%
Cc1cccc(NC(=O)CNC(=O)CN2CCN(C)CC2)c1C | . | -2.4% | -5.0% | . | ? | -12.9%
O=C(Nc1nc(COc2ccccc2)cs1)c1ccccc1F | 14.5* | -8.9%[11.6 µM] | ? | 23.6 | 72.8% | 41.7%
O=C(Cc1ccccc1)NC1CCSc2ccccc21 (stereo unspecified) | -2.7 | -8.4% | -2.7% | 1.5 | -27.2% | 0.8%
COc1cc(C(=O)NNC(=O)c2ccc3c(c2)OCCO3)cc(OC)c1OC | . | 5.5% | -2.0% | . | . | .
CCOC(=O)C1=C(C)NC2=C(C(=O)CC(C)(C)C2)C1c1ccc2c(c1)CCCN2C (stereo unspecified) | -10.3 | -6.9% | ? | -1.5 | 9.5% | 13.1µM*
CCc1ccc(N2C(=O)CN(Cc3cc(OC)c(OC)c(OC)c3)C2=S)cc1 | -6.3 | 0.1% | ? | -2.8 | -19.5% | 4.4%
COC(=O)c1ccc(NC(=O)CCC(=O)c2ccc(F)cc2)cc1 | 2.4 | -3.0% | 8.0% | -1.4 | 22.0% | 35.2%
CCOc1ccc(-c2cc(C(=O)N/N=C(\C)c3cccnc3)c3ccccc3n2)cc1 | -19.4 | 79.7% | -22.6% | -3.1 | 15.3% | 4.1%
COc1cccc(OC)c1C(=O)Nc1cc(C)nn1-c1nc2ccccc2[nH]1 | 16.0 | 81.9% | 11.2µM* | 3.2 | 7.38µM* | 9.28µM*
Cc1cc(C)c(NC(=O)CNC(=O)COC(=O)CN2C(=O)NC3(CCCC3)C2=O)c(C)c1 | . | ? | 12.2% | . | 61.8% | -1.6%
COc1ccc(C2=NOC(Cn3nc(-c4ccccc4C)cc3C(=O)O)C2)cc1 (stereo unspecified) | . | 18.0% | 6.6% | . | ? | 27.9%
c1ccc(C[n+]2cccc(-c3ccccc3)c2)cc1 | 13.5 | 8.4% | -16.5% | 5.3 | 0.657µM* | 2.08µM*
